Test results: PubChem BioAssay (Tox21)
Inconclusive results are not listed. Activity calls are given as the source filed them. Unless noted, calls come from the whole dose curve; as a rule, active = well fitted curve in the direction sought with a large enough effect in the repeat runs; inconclusive = weak or mixed curves; inactive = no such curve, though single readings can be large; an effect the other way counts as inactive or inconclusive. Where a SMILES comes first, the peptide text is derived from it.

Assays:
[1] = qHTS assay to identify small molecule agonists of the peroxisome proliferator-activated receptor delta (PPARd) signaling pathway - cell viability counter screen (AID 743211); note: nearly all actives have a fitted effect of over 55% in size
Procedure, shortened: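 PPARd-bla HEK293H cells (3000/well) were pre-incubated 5 h at 37 C, then exposed to compound for 17 h at 37 C. After 2 h with LiveBLAzer substrate, CellTiter-Glo was added to the same wells; luminescence read after 30 min at room temperature.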

[2] = target: Peroxisome proliferator-activated receptor delta (Homo sapiens) (UniProt Q03181); test: qHTS assay to identify small molecule agonists of the peroxisome proliferator-activated receptor delta (PPARd) signaling pathway (AID 743212; calls by dose curve)
Procedure, shortened: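 Read-out: beta-lactamase FRET fluorescence after 2 h room-temperature incubation with LiveBLAzer B/G substrate. Cells were HEK293H carrying a UAS-bla reporter for PPARd, treated at 37 C with DMSO-dissolved compounds.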

[3] = qHTS assay to identify small molecule antagonists of the peroxisome proliferator-activated receptor delta (PPARd) signaling pathway - cell viability counter screen (AID 743213); note: nearly all actives have a fitted effect of over 50% in size
Procedure, shortened: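 Luminescence from CellTiter-Glo, added after the bla read and incubated 30 min at room temperature, gives viability of HEK293H PPARd-bla cells exposed to compounds for 17 h at 37 C with 300 nM L165041.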

[4] = target: Peroxisome proliferator-activated receptor delta (Homo sapiens) (UniProt Q03181); test: qHTS assay to identify small molecule antagonists of the peroxisome proliferator-activated receptor delta (PPARd) signaling pathway (AID 743215; active = well fitted inhibition curve with a large enough effect in the signal ratio in the repeat runs, not every such curve was filed as active; the % refers to the signal ratio;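 note: cells stimulated with agonist L165041 at 300 nM final during compound exposure; series mostly up to about 62 µM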)
Procedure, shortened: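 Screen format: qHTS, antagonist mode. HEK293H PPARd-bla cells received compound and 300 nM L165041 (final), 17 h, 37 C. Beta-lactamase detected via FRET substrate fluorescence, 2 h, room temperature.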

[5] = target: Bile acid receptor (Homo sapiens) (UniProt Q96RI1); test: qHTS assay to identify small molecule antagonists of the farnesoid-X-receptor (FXR) signaling pathway (AID 743217; active = well fitted inhibition curve with a large enough effect in the signal ratio in the repeat runs, not every such curve was filed as active; the % refers to the signal ratio)
Procedure, shortened: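 Quantitative HTS, beta-lactamase reporter format: FXR-UAS-bla HEK 293T cells co-treated 16 h at 37 °C with compounds and 50 uM final chenodeoxycholic acid, then read by B/G FRET fluorescence.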

[6] = qHTS assay to identify small molecule agonists of the farnesoid-X-receptor (FXR) signaling pathway - cell viability counter screen (AID 743218); note: nearly all actives have a fitted effect of over 45% in size
Procedure, shortened: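 Same-well cytotoxicity check on FXR-UAS-bla HEK 293T cells: 5 h attachment, 16 h compound at 37 C, CellTiter-Glo luminescence read at room temperature after 30 min.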

[7] = target: Bile acid receptor (Homo sapiens) (UniProt Q96RI1); test: qHTS assay to identify small molecule agonists of the farnesoid-X-receptor (FXR) signaling pathway (AID 743220; active = well fitted activation curve with a large enough effect in the signal ratio in the repeat runs, not every such curve was filed as active; the % refers to the signal ratio)
Procedure, shortened: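 FXR-UAS-bla HEK 293T cells carrying a UAS-driven beta-lactamase reporter were plated for 5 h at 37C/5% CO2, then exposed to DMSO-dissolved Tox21 10K compounds for 16 h at 37C. A LiveBLAzer B/G FRET substrate was loaded for 2 h at room temperature before fluorescence reading.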

[8] = qHTS assay to identify small molecule antagonists of the farnesoid-X-receptor (FXR) signaling pathway - cell viability counter screen (AID 743221; active = well fitted cell-killing curve with a large enough effect in the repeat runs, not every such curve was filed as active; note: nearly all actives have a fitted effect of over 50% in size)
Procedure, shortened: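 GeneBLAzer FXR-UAS-bla HEK 293T cells, compound plus chenodeoxycholic acid (50 uM final), 16 h at 37 C. CellTiter-Glo added to the same wells after the beta-lactamase read; luminescence read after 30 min at room temperature as viability.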

[9] = target: Vitamin D3 receptor (Homo sapiens) (UniProt P11473); test: qHTS assay to identify small molecule agonists of the vitamin D receptor (VDR) signaling pathway (AID 743222; calls by dose curve)
Procedure, shortened: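 Using LiveBLAzer B/G FRET detection, agonism was scored in VDR-bla cells exposed overnight (16 h, 37C) to DMSO-dissolved compounds; substrate incubation was 2 h at room temperature.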

[10] = target: Vitamin D3 receptor (Homo sapiens) (UniProt P11473); test: qHTS assay to identify small molecule antagonists of the vitamin D receptor (VDR) signaling pathway (AID 743223; active = well fitted inhibition curve with a large enough effect in the signal ratio in the repeat runs, not every such curve was filed as active; the % refers to the signal ratio)
Procedure, shortened: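 VDR-bla cells were treated with compound plus 3 nM final 1alpha,25-dihydroxyvitamin D3 for 16 h at 37C. Beta-lactamase reporter read by B/G FRET substrate fluorescence after 2 h at room temperature. qHTS format.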
% is set by controls: 0 for no effect and ±100 for the full control effect.

Chain of Peroxisome proliferator-activated receptor delta (Homo sapiens) (Q03181 whole entry, looked up): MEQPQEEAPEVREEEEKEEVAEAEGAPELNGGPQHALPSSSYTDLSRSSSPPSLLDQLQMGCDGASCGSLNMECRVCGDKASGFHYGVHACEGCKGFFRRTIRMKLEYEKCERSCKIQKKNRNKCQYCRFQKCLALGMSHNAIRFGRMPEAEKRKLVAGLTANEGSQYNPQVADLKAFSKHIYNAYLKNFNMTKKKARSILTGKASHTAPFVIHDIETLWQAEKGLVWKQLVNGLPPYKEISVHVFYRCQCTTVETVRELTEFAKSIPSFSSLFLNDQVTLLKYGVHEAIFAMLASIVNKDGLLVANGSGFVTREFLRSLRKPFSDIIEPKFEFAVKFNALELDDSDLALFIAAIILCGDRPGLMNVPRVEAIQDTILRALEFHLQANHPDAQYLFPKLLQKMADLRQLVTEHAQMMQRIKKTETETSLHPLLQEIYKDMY
Chain of Bile acid receptor (Homo sapiens) (Q96RI1 whole entry, looked up): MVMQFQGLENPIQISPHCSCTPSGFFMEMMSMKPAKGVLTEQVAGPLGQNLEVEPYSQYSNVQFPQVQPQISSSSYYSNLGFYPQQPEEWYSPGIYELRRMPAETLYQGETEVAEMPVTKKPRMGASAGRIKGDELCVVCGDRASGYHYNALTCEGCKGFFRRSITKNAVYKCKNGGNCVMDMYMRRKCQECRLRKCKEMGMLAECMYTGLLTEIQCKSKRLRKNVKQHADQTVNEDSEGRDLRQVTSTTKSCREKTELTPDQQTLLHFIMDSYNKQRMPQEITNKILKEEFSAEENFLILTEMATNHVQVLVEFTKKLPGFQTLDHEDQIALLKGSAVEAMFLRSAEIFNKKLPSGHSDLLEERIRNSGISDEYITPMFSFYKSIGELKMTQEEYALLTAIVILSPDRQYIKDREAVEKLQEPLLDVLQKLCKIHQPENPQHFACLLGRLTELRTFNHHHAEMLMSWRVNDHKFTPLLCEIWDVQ
Chain of Vitamin D3 receptor (Homo sapiens) (P11473 whole entry, looked up): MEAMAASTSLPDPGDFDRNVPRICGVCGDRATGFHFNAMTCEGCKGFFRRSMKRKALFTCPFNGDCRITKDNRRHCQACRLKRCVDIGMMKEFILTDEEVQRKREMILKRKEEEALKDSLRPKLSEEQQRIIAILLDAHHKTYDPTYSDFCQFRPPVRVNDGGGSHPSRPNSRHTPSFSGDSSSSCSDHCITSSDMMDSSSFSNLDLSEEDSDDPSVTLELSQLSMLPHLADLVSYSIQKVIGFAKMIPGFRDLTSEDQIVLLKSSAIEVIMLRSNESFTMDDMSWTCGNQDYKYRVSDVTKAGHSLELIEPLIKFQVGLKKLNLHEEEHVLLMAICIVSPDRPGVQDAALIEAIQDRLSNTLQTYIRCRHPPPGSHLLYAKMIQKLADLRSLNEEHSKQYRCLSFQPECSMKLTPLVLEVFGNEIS

Cc1ccccc1C(N)=O
inactive: outcome [1] | outcome [2] | outcome [3] | outcome [4] | outcome [5] | outcome [6] | outcome [7] | outcome [8]

CC(=O)N[C@@H](CO)C(=O)N[C@@H](CC(=O)O)C(=O)N[C@@H](CCCCN)C(=O)N1CCC[C@H]1C(=O)O (Ac-SDKP-OH)
inactive: outcome [1] | outcome [2] | outcome [3] | outcome [4] | outcome [5] | outcome [6] | outcome [7] | outcome [8] | outcome [9] | outcome [10]

CCn1cc(C(=O)O)c(=O)c2cnc(N3CCCC3)nc21
inactive: activity change, negative = cytotoxicity [1] 3.01% [at 13.2 µM] | activation [2] -4.9% [at 13.2 µM] | viability change, negative = cytotoxic [3] -17.7% [at 13.7 µM] | ratio activity, negative = inhibition [4] -14.6% [at 13.7 µM] | activity change, negative = inhibition [5] 6.21% [at 13.2 µM] | viability change, negative = cytotoxic [6] -3.43% [at 13.2 µM] | activation [7] -0.921% [at 13.2 µM] | activity change, negative = cytotoxicity [8] -0.638% [at 13.2 µM]

CCCCCCCCCOC(=O)c1ccccc1C(=O)OCCCCCCCCC
inactive: outcome [1] | outcome [2] | outcome [3] | outcome [4] | outcome [5] | outcome [6] | outcome [7] | outcome [8] | outcome [9] | outcome [10]

O=NN(CCCl)C(=O)NC1CCCCC1
inactive: outcome [1] | outcome [2] | outcome [3] | outcome [4] | outcome [5] | outcome [6] | outcome [7] | outcome [8]

CCCCOC(=O)[C@H](C)O
inactive: outcome [1] | outcome [2] | outcome [3] | outcome [4] | outcome [5] | outcome [6] | outcome [7] | outcome [8] | outcome [9]

O=C(Cn1ccnc1[N+](=O)[O-])NCc1ccccc1
inactive: outcome [1] | outcome [2] | outcome [3] | outcome [4] | outcome [5] | outcome [6] | outcome [7] | outcome [8]

CC(C)(CO)C(O)C(=O)NCCCO (stereo not given)
inactive: outcome [1] | outcome [2] | outcome [3] | outcome [4] | outcome [5] | outcome [6] | outcome [7] | outcome [8] | outcome [9] | outcome [10]

Nc1nnnn1-c1ccccc1
inactive: outcome [1] | outcome [2] | outcome [3] | outcome [4] | outcome [5] | outcome [6] | outcome [7] | outcome [8] | outcome [9]

CCCCCCCCCCCCCBr
inactive: outcome [1] | outcome [2] | outcome [3] | outcome [4] | outcome [5] | outcome [6] | outcome [7] | outcome [8]

CCOCCOCC
inactive: outcome [1] | outcome [2] | outcome [3] | outcome [4] | outcome [5] | outcome [6] | outcome [7] | outcome [8] | outcome [9]

NCc1ccc(S(N)(=O)=O)cc1
inactive: outcome [1] | outcome [2] | outcome [3] | outcome [4] | outcome [5] | outcome [6] | outcome [7] | outcome [8] | outcome [9] | outcome [10]

CCNC(=O)NCc1cccc(Cl)c1
inactive: outcome [1] | outcome [2] | outcome [3] | outcome [4] | outcome [5] | outcome [6] | outcome [7] | outcome [8] | outcome [9]

N#Cc1ccccc1O
inactive: outcome [1] | outcome [2] | outcome [3] | outcome [4] | outcome [5] | outcome [6] | outcome [7] | outcome [8] | outcome [9] | outcome [10]

COC(=O)CCCCC(CCSS/C(CCO)=C(\C)N(C=O)Cc1cnc(C)nc1N)SC(C)=O (stereo not given)
inactive: outcome [1] | outcome [2] | outcome [3] | outcome [4] | outcome [5] | outcome [6] | outcome [7] | outcome [8]

CCCCOC(=O)C(C)O (stereo not given)
inactive: outcome [1] | outcome [2] | outcome [3] | outcome [4] | outcome [5] | outcome [6] | outcome [7] | outcome [8] | outcome [9] | outcome [10]

O=C(O)CONC(=O)c1ccccc1
inactive: outcome [1] | outcome [2] | outcome [3] | outcome [4] | outcome [5] | outcome [6] | outcome [7] | outcome [8] | outcome [9]

O=C(O)CSCC(=O)NC1CCSC1=O (stereo not given)
inactive: outcome [1] | outcome [2] | outcome [3] | outcome [4] | outcome [5] | outcome [6] | outcome [7] | outcome [8] | outcome [9]

Cc1ccnc(N)c1
inactive: outcome [1] | outcome [2] | outcome [3] | outcome [4] | outcome [5] | outcome [6] | outcome [7] | outcome [8]

OC1(c2ccc(Cl)cc2)CCNCC1
inactive: outcome [1] | outcome [2] | outcome [3] | outcome [4] | outcome [5] | outcome [6] | outcome [7] | outcome [8] | outcome [9] | outcome [10]

CN1C[C@@H]2C[C@H]1CN2c1cc2c(cc1F)c(=O)c(C(=O)O)cn2C1CC1
inactive: outcome [1] | outcome [2] | outcome [3] | outcome [4] | outcome [5] | outcome [6] | outcome [7] | outcome [8] | outcome [9] | outcome [10]

CC(C)OC(=O)CCC(=O)OC(C)C
inactive: outcome [1] | outcome [2] | outcome [3] | outcome [4] | outcome [5] | outcome [6] | outcome [7] | outcome [8] | outcome [9]

O=C[O][Al]([O]C=O)[O]C=O
inactive: outcome [1] | outcome [2] | outcome [3] | outcome [4] | outcome [5] | outcome [6] | outcome [7] | outcome [8] | outcome [9]

O=C1c2ccccc2C(=O)c2cc(Cl)ccc21
inactive: activity change, negative = cytotoxicity [1] -0.0176% [at 5.95 µM] | activation [2] -1.6% [at 5.95 µM] | viability change, negative = cytotoxic [3] 3.97% [at 6.26 µM] | ratio activity, negative = inhibition [4] 5.48% [at 6.26 µM] | activity change, negative = inhibition [5] -1.25% [at 5.95 µM] | viability change, negative = cytotoxic [6] -3.87% [at 5.95 µM] | activation [7] 0.306% [at 5.95 µM] | activity change, negative = cytotoxicity [8] -3.54% [at 5.95 µM] | activation [9] -5.27% [at 6.01 µM] | activity change, negative = inhibition [10] -12.7% [at 6.95 µM]

OCC(O)CN1CCN(c2ccccc2)CC1 (stereo not given)
inactive: outcome [1] | outcome [2] | outcome [3] | outcome [4] | outcome [5] | outcome [6] | outcome [7] | outcome [8]

CC/C(C)=N\O[Si](C)(O/N=C(\C)CC)O/N=C(\C)CC
inactive: outcome [1] | outcome [2] | outcome [3] | outcome [4] | outcome [5] | outcome [6] | outcome [7] | outcome [8] | outcome [9]
